Screens (PubChem BioAssay)
MEKK2mut PB1 HTS – MEK5 binding signal on mutant MEKK2 PB1, primary screen, biochemical, multiplex bead flow cytometry, Alexa488-MEK5 | Alexa488-MEK5 binding to MEKK2 mutant | percent response, % at 10 µM | 290,000 tested, 0.35% active | AID 1530, 2009; in the data active = percent response above about 24%, passing the limit was not always enough
MEKK3 PB1 HTS – modulators of MEKK3-MEK5 PB1 binding, primary screen, biochemical, wildtype MEKK3, multiplex bead flow cytometry, Alexa488-MEK5; Mitogen-activated protein kinase kinase kinase 3 (Homo sapiens), Q99759; bead-based flow cytometry, Alexa488-MEK5 binding to MEKK3; actives lie on both sides; 0 = blocked by unlabeled MEK5, 100 = vehicle; binding response (% of control), % at 10 µM; 290,000 tested, 1.4% active;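 active = binding response more than 3 SD above or below the average of its plate-row segment, actives on both sides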;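 note: Alexa488 bead fluorescence after subtracting the streptavidin-only scavenger bead signal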
Target sequence (Q99759 whole entry, looked up): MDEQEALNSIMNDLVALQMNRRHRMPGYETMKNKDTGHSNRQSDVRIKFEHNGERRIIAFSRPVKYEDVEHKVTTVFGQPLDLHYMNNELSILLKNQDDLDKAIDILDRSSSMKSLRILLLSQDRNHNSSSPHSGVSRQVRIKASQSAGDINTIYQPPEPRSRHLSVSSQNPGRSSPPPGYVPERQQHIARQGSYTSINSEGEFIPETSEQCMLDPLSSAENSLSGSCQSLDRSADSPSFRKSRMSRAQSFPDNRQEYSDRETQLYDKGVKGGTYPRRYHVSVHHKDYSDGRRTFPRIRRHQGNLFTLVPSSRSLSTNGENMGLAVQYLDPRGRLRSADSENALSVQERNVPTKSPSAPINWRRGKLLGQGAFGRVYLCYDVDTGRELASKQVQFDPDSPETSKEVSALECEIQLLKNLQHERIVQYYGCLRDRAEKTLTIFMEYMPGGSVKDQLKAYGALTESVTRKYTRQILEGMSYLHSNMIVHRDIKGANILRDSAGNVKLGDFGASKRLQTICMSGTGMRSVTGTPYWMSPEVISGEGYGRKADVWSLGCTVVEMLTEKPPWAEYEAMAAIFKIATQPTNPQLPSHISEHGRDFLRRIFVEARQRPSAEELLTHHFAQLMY
NTR1 ag – agonists of human NTR1, primary screen, imaging, U2OS cells, beta-arrestin-GFP, high content | 330,000 tested, 0.17% active | activation, % at 20 µM | Neurotensin receptor type 1 (Homo sapiens), P30989 | NTR1-U2OS beta-arrestin-GFP spot imaging, agonist mode;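 active = activation at or above 40% of the spot to cytoplasm intensity ratio, with at least 20 cells analyzed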;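 note: 0% = DMSO without peptide and 100% = 100 nM NTR1 peptide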
ANO1 block – TMEM16A chloride channel inhibitors, primary screen, cell-based, HTS. HEK293 TMEM16A/YFP iodide influx fluorescence, ionomycin. Anoctamin-1 (Mus musculus), Q8BHY3. 310,000 tested, 1.2% active. normalized B-score (activity score, 25-100; higher = stronger inhibition) at 10 µM;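 active = ratio plate-corrected score three or more library SD toward inhibition, starting fluorescence score within five deviations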;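 note: score derived from kinetic fluorescence span divided by baseline fluorescence per well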
TMEM16A act – TMEM16A chloride channel activators or potentiators, primary screen, cell-based, HTS | 340,000 tested, 0.3% active | B-score at 10 µM | Anoctamin-1 (Mus musculus), Q8BHY3 | AID 623877, 2012 | HEK293 TMEM16A/YFP-H148Q/I152L, iodide quench fluorescence; active compounds read low;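 active = fluorescence-ratio B-score plate-corrected deviation score at least 3 library SD below zero, with starting fluorescence score within 5 deviations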;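 note: channel opened by trigger with iodide after compound preincubation; score built on the fluorescence ratio of max minus min over baseline; more negative score means more quench and so TMEM16A activation or potentiation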
MEKK2 WT-MEK5 – modulators of MEK5 binding to wildtype MEKK2, primary screen, biochemical, multiplex bead flow cytometry, Alexa488-MEK5; Mitogen-activated protein kinase kinase kinase 2 (Homo sapiens), Q9Y2U5; Alexa488-MEK5 binding to MEKK2 WT; actives lie on both sides; binding response (% of control), % at 10 µM; 290,000 tested, 1.1% active; AID 1531, 2009; in the data active = binding response below about 67% or above about 130%
* hit, by the source's call; i = inactive; / = no result given; [ ] = remark or other dose. Sampled rows, rich in hits. Any-hit rate of the full collection: about 3.4%.

SMILES	MEKK2mut PB1 HTS	MEKK3 PB1 HTS	NTR1 ag	ANO1 block	TMEM16A act	MEKK2 WT-MEK5
CCOC(=O)COc1ccc(S(=O)(=O)Nc2cccc(SC)c2)cc1	6	108	8	25*	i	112
CCCNc1c(NS(=O)(=O)c2c(F)c(F)c(F)c(F)c2F)c(=O)oc2ccccc12	8	102	0	i	i	99
Cc1cc(C)c(S(=O)(=O)NCc2ccccn2)cc1C	4	101	2	i	i	101
Clc1ccc(CNc2nc(N3CCOCC3)nc(N3CCOCC3)n2)cc1	0	101	2	i	-7.6*	100
O=S(=O)(Nc1nc2ccccc2nc1Cl)c1ccccc1C(F)(F)F	1	100	1	i	i	102
CN1CCN(CC(=O)Nc2nc(-c3ccccc3)cs2)CC1	/	/	-1	i	i	/
COc1cc(C(=O)NC2=C(C#N)CCC2)cc(OC)c1OC	-2	102	0	i	i	100
NS(=O)(=O)c1ccc(NC(=O)COC(=O)c2ncc(Cl)c(Cl)c2Cl)cc1	/	/	8	/	-5*	/
c1coc(CN(Cc2ccco2)c2ncnc3c2oc2ccccc23)c1	-2	106	18	100*	i	107
CCN(CC)c1ccc(/C=C2\C(=O)N(c3nnc(C)c(=O)[nH]3)N=C2C)cc1	2	100	22	i	-5.7*	97
O=C(Cc1ccc(Br)c2ccccc12)N/N=C/c1ccccn1	5	105	8	25*	i	100
CC(=O)OC(C(=O)N1CCOCC1)c1c(F)cccc1F (centres undefined)	9	102	-2	i	i	106
COc1ccc(OC)c(-c2csc(NC(=O)C3COc4ccccc4O3)n2)c1 (centres undefined)	2	107	9	i	i	105
O=C(NCCOC(=O)c1ccc(Cl)cc1)c1cccnc1	-23	93	-2	i	i	61
COC(=O)C1(CC2CC(c3ccccc3)=NO2)CCN(C(=O)OC(C)(C)C)CC1 (centres undefined)	0	100	-2	25*	i	100
NC1=NC(c2ccc(F)cc2)n2c(nc3ccccc32)N1 (centres undefined)	7	105	1	i	i	105
Cc1ccc(NC(=O)CSc2nnc(-c3cccs3)o2)cc1S(=O)(=O)N(C)C	-8	95	1	i	/	94
Cc1cc([N+](=O)[O-])nn1CC(=O)NCc1ccccc1	3	96	2	i	i	95
O=S(=O)(Nc1ccc(N2CCCCC2)cc1)c1ccc(F)cc1F	16	111	5	i	i	-10*
COc1ccc(NC(=S)NCCSc2ccc(C)cc2)c(OC)c1	2	97	0	i	i	97
Cc1ccc2c(c1)N(C(=O)CCC(=O)NCCCN1CCN(C)CC1)CCO2	-1	100	0	i	i	103
O=C(CN1CCOCC1)Nc1ncc(Cc2cccc3ccccc23)s1	-9	84	4	25*	i	92
COc1ccc(NC(=O)CSc2n[nH]c(-c3ccccc3)n2)cc1S(N)(=O)=O	/	/	-1	/	i	/
CNC(=S)N1N=C(c2ccc(OC)cc2)CC1c1ccc(Cl)cc1Cl (centres undefined)	2	107	0	i	i	106
CCc1cc(C(=O)Nc2ccc(OC)nc2)sc1C	/	/	2	i	-5.1*	/
SMILES	MEKK2mut PB1 HTS	MEKK3 PB1 HTS	NTR1 ag	ANO1 block	TMEM16A act	MEKK2 WT-MEK5
CSCCC1NC(=O)N(CC(=O)N2N=C(c3ccc(Cl)cc3)CC2c2ccco2)C1=O (centres undefined)	/	/	0	25*	i	/
O=C(C1CCC(=O)N(C2CCCC2)C1)N1CCN(c2ccc(Cl)cc2)CC1 (centres undefined)	-4	98	3	i	i	102
CNCCCCOc1ccccc1Cc1ccccc1	6	104	3	i	/	125
COc1cc(C(=O)Nc2cc(C(F)(F)F)ccc2N2CCOCC2)ccc1OCC(=O)N1CCOCC1	/	/	0	i	i	/
C#CCOCCOCCOCCNc1nc(N2CCN(C(=O)CCCCCCCCCCNC(=O)Cn3cc(C[C@@H](C)O)nn3)CC2)nc(N2CCN(C(=O)CCCCCCCCCCNC(=O)[C@H](CCCN=C(N)N)n3cc(C[C@@H](C)CC)nn3)CC2)n1	/	/	-1	i	-26*	/
COc1cccc(NS(=O)(=O)c2ccc3c(c2)CCN3C(C)=O)c1	6	102	0	i	i	101
N=C1S/C(=C\c2cccc3ccccc23)C(=O)N1c1ccc(F)cc1	0	144*	23	i	i	102
S=c1nn[nH]c2ccccc12	/	/	/	/	i	/
COc1ccccc1N1CCN(C(=O)c2onc(C)c2Cl)CC1	1	102	-2	i	-7.7*	102
CCN(CC)c1ccc(CNc2nc3ccccc3n2CCN2CCCCC2)cc1	12	100	10	100*	i	133
COc1cccc(/C=C/c2nc3c(cnn3-c3ccccc3)c(=O)[nH]2)c1	93*	87	5	i	i	/
Cc1ccc(C)c(OCc2cc(C(=O)NC3CCN(Cc4ccccc4)CC3)no2)c1	11	106	4	i	i	135*
CC(=O)Nc1ccccc1OCC(=O)c1cc(C)n(Cc2cccs2)c1C	2	102	0	100*	i	105
CCc1nnc(NC(=O)c2ccc(Cl)c(S(=O)(=O)N3CCc4ccccc43)c2)s1	-4	99	4	100*	i	97
CC(C)OCC(O)CN1CCC(Cc2ccccc2)CC1 (centres undefined)	1	101	1	i	i	104
O=C(CSc1ccccc1Cl)N1CCC(c2nc3ccccc3s2)CC1	6	103	4	100*	i	102
O=[N+]([O-])c1cccnc1SCc1c(F)cccc1Cl	-3	100	2	i	i	95
